# From PubChem BioAssay (NCI)
# Several values for one entry are separate records, joined by “and”; a condition that tells them apart may be missing. Identical values can stand only once. About 83,000 compounds went through this panel and 20% of them were active in at least one assay; those are over-represented in the sample as a whole.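 Each cell line was grown in a 96-well plate and treated with one concentration of compound for 48 hours. Values below 10 were considered active.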 The source holds several records for some structures; these can differ, active in one and inactive in another. Activity calls are given as the source filed them.
# How the values were obtained:
# Experiment in all cases: NCI-60 one-dose screen, 48 h (100 = growth as untreated, 0 = no growth, -100 = all killed)
# Settings in all cases: 10 µM unless noted
# SK-MEL-2 melanoma = system: SK-MEL-2 melanoma
# EKVX NSCLC = system: EKVX NSCLC
# SN12C renal = system: SN12C renal
# UO-31 renal = system: UO-31 renal
# TK-10 renal = system: TK-10 renal
# ACHN renal = system: ACHN renal
# CAKI-1 renal = system: CAKI-1 renal
# A498 renal = system: A498 renal
# CCRF-CEM leukemia = system: CCRF-CEM leukemia
# MOLT-4 leukemia = system: MOLT-4 leukemia
# SR leukemia = system: SR leukemia
# RPMI-8226 leukemia = system: RPMI-8226 leukemia
# OVCAR-8 ovarian = system: OVCAR-8 ovarian
# OVCAR-5 ovarian = system: OVCAR-5 ovarian
# OVCAR-4 ovarian = system: OVCAR-4 ovarian
# IGROV1 ovarian = system: IGROV1 ovarian
# OVCAR-3 ovarian = system: OVCAR-3 ovarian
# HS 578T breast = system: HS 578T breast
# NCI/ADR-RES ovarian = system: NCI/ADR-RES ovarian
# SK-OV-3 ovarian = system: SK-OV-3 ovarian
SMILES,growth (SK-MEL-2 melanoma),growth (EKVX NSCLC),growth (SN12C renal),growth (UO-31 renal),growth (TK-10 renal),growth (ACHN renal),growth (CAKI-1 renal),growth (A498 renal),growth (CCRF-CEM leukemia),growth (MOLT-4 leukemia),growth (SR leukemia),growth (RPMI-8226 leukemia),growth (OVCAR-8 ovarian),growth (OVCAR-5 ovarian),growth (OVCAR-4 ovarian),growth (IGROV1 ovarian),growth (OVCAR-3 ovarian),growth (HS 578T breast),growth (NCI/ADR-RES ovarian),growth (SK-OV-3 ovarian)
CN(C)c1ccc2nc3ccc(N)cc3[n+](-c3ccccc3)c2c1,58.2% (inactive),27.8% (inactive) and 12.6% (inactive),6.72% (active) and -36.4% (active),62.1% (inactive) and 31% (inactive),20.6% (inactive),73.5% (inactive) and 30.8% (inactive),94.2% (inactive) and -40.5% (active),67.5% (inactive) and 41.8% (inactive),24.6% (inactive) and 13.7% (inactive),23% (inactive) and 0.316% (active),18.6% (inactive) and 11% (inactive),8.36% (active) and 13.7% (inactive),19.4% (inactive) and -16.6% (active),87.1% (inactive) and -46.4% (active),29.2% (inactive) and 1.54% (active),12.8% (inactive) and 13.7% (inactive),23.5% (inactive) and -18.1% (active),31.7% (inactive) and 23.4% (inactive),92% (inactive) and 26% (inactive),
COc1cc2c(Nc3ccc(Cl)c(Cl)c3F)ncnc2cc1OCC1C[C@@H]2CN(C)C[C@@H]2C1 (some centres undefined),74.2% (inactive),-83% (active) and 41.9% (inactive),-76.7% (active) and 18.4% (inactive),-84.8% (active) and -66.7% (active),-94.8% (active) and -18.4% (active),-97.8% (active) and 8.5% (active),-77.2% (active) and -2.69% (active),-95.7% (active) and -81.6% (active),-44.9% (active) and -0.854% (active),-53% (active),-23.1% (active) and -45.4% (active),-48.5% (active) and 6.02% (active),-88.4% (active) and 27.4% (inactive),,-42.7% (active) and 29.5% (inactive),-70.1% (active) and -9.02% (active),-53.9% (active) and 25.6% (inactive),-16.9% (active),-56.5% (active) and 29.6% (inactive),-87.7% (active) and -13.8% (active)
Cc1nn(-c2ccc(Cl)cc2)c2ncnc(N/N=C/c3ccccc3O)c12,12.3% (inactive) and 36% (inactive),38.1% (inactive) and 5.43% (active),23.1% (inactive) and 4.76% (active),35.2% (inactive) and -11.4% (active),16.4% (inactive) and 36.7% (inactive),16.5% (inactive) and 5.9% (active),13.5% (inactive) and 5.47% (active),78.5% (inactive) and 69.6% (inactive),6.41% (active) and -2.4% (active),9.43% (active) and 6.36% (active),4.8% (active) and 5.64% (active),37.1% (inactive) and 11.7% (inactive),14.1% (inactive) and 14% (inactive),,19.5% (inactive) and 21.9% (inactive),23.9% (inactive) and 4.47% (active),34.9% (inactive) and 26.7% (inactive),81% (inactive) and 56.4% (inactive),19.1% (inactive) and 10.5% (inactive),
CCN(CC)CCNc1ccc(C)c2sc3ccccc3c(=O)c12 (tested in a mixture with another compound),59.2% (inactive) and 86.4% (inactive),68.6% (inactive) and 86.6% (inactive),35.1% (inactive) and 36.4% (inactive),-4.88% (active) and 2.67% (active),23.1% (inactive) and 50% (inactive),16.7% (inactive) and 10.4% (inactive),22.4% (inactive) and 29.9% (inactive),102% (inactive) and 75.7% (inactive),55.7% (inactive) and 29.3% (inactive),8.98% (active) and 26.9% (inactive),8.47% (active) and 20% (inactive),10.1% (inactive) and -9.01% (active),23.7% (inactive) and 32.3% (inactive),48.8% (inactive) and 51.6% (inactive),40.7% (inactive) and 53.3% (inactive),-29.6% (active) and 3.62% (active),58.9% (inactive) and 62.8% (inactive),122% (inactive) and 81.6% (inactive),43.1% (inactive) and 43% (inactive),
CC1=C(/C=C/C(C)=C/C=C/C(C)=C/C=N/NC(=S)NC(=S)N/N=C/C=C(C)/C=C/C=C(C)/C=C/C2=C(C)CCCC2(C)C)C(C)(C)CCC1,-66.4% (active) and -84.6% (active),36% (inactive) and 25.5% (inactive),-29% (active) and -55.2% (active),-36% (active) and -47.4% (active),-8.64% (active) and -42.5% (active),38.9% (inactive) and 10.2% (inactive),-37.9% (active) and -20.1% (active),23.6% (inactive) and -47.4% (active),-16.5% (active) and -23.4% (active),-22.2% (active) and -41.2% (active),23.6% (inactive) and 1.02% (active),-2.02% (active) and -32.7% (active),-12.5% (active) and -74.8% (active),,17% (inactive) and -0.538% (active),,-74.5% (active) and -99.4% (active),,-34% (active) and -58.9% (active),57.5% (inactive)
O=[N+]([O-])c1ccccc1N(S(=O)(=O)c1ccccc1)S(=O)(=O)c1ccccc1,106% (inactive),102% (inactive) and 85.1% (inactive),102% (inactive) and 99.2% (inactive),86.7% (inactive) and 67% (inactive),93.3% (inactive) and 97.1% (inactive),102% (inactive) and 93.4% (inactive),79.4% (inactive) and 56.3% (inactive),86.9% (inactive) and 98.6% (inactive),53.7% (inactive) and 105% (inactive),-13.5% (active) and 103% (inactive),85.8% (inactive) and 101% (inactive),85.4% (inactive) and 90.4% (inactive),98.2% (inactive) and 95.6% (inactive),,115% (inactive),99.2% (inactive) and 96.7% (inactive),107% (inactive) and 93.5% (inactive),113% (inactive),98.9% (inactive) and 86.3% (inactive),109% (inactive) and 111% (inactive)
Clc1ccc(NC(Nc2ccc(Cl)cc2)C(Cl)(Cl)Cl)cc1,85.6% (inactive) and 95.8% (inactive),85.7% (inactive) and 99.3% (inactive),84% (inactive) and 111% (inactive),25.5% (inactive) and 75.1% (inactive),110% (inactive) and 92.3% (inactive),41.6% (inactive),66% (inactive),107% (inactive) and 101% (inactive),95% (inactive),70.3% (inactive) and 89.5% (inactive),99.4% (inactive),95.9% (inactive),93.6% (inactive) and 107% (inactive),,82.4% (inactive) and 118% (inactive),75.3% (inactive) and 103% (inactive),89% (inactive) and 102% (inactive),109% (inactive),61.5% (inactive) and 99.4% (inactive),100% (inactive) and 98% (inactive)
NS(=O)(=O)c1cc2c(cc1Cl)NC(C(Cl)Cl)NS2(=O)=O (centres undefined),104% (inactive) and 135% (inactive),89.3% (inactive) and 110% (inactive),93.2% (inactive) and 103% (inactive),90.7% (inactive) and 87.4% (inactive),98.5% (inactive) and 121% (inactive),96.7% (inactive) and 92.4% (inactive),98.8% (inactive) and 95.4% (inactive),97.6% (inactive) and 96.2% (inactive),89.2% (inactive) and 92.5% (inactive),95.1% (inactive) and 92.4% (inactive),99.8% (inactive),96.7% (inactive) and 100% (inactive),99.2% (inactive) and 95.3% (inactive),,97.4% (inactive) and 114% (inactive),101% (inactive) and 109% (inactive),119% (inactive) and 126% (inactive),124% (inactive) and 128% (inactive),101% (inactive) and 108% (inactive),106% (inactive) and 114% (inactive)
